Columns and labels:
Assay in all cases: PBM binding z-score (relative to random genomic background probes); higher = stronger binding; sequences stand for … in GC…GCGATTGACAGCGTAGAATGAAGG
[1] = test system: RARb homodimer (NR concentration 270 nM)
Procedure, shortened: (§1)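 Each nuclear receptor dimer, without ligand, was incubated for 1 h on custom Agilent 4×180K protein-binding microarrays. Binding was detected with antibodies against each partner (one per run), and scanned fluorescence was regression-normalized. The binding z-scores are referenced to random human genomic background probes.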

[2] = test system: RARg:RXRa (NR concentration 270 nM, RXRa partner concentration 90 nM)
Procedure, shortened: as §1

[3] = test system: RARg homodimer (NR concentration 270 nM)
Procedure, shortened: as §1

[4] = test system: RXRa DBDmut IVT, anti-RXR (DBD mutation: RXRa K156A/R161A, NR concentration 90 nM)
Procedure, shortened: as §1

[5] = test system: RXRa homodimer (NR concentration 180 nM)
Procedure, shortened: as §1

[6] = test system: THRa:RXRa (NR concentration 90 nM, RXRa partner concentration 90 nM)
Procedure, shortened: as §1

[7] = test system: THRa homodimer (NR concentration 90 nM)
Procedure, shortened: as §1

[8] = test system: VDR:RXRa (NR concentration 270 nM, RXRa partner concentration 90 nM)
Procedure, shortened: as §1

[9] = test system: VDR homodimer (NR concentration 270 nM)
Procedure, shortened: as §1

Row | Sequence | PBM binding z-score [1] | PBM binding z-score [2] | PBM binding z-score [3] | PBM binding z-score [4] | PBM binding z-score [5] | PBM binding z-score [6] | PBM binding z-score [7] | PBM binding z-score [8] | PBM binding z-score [9]
1 | CGATGTAGGTTAAGGGGGTCATTCAGTTTGAAAG | 3.87 | 5.19 | 4.02 | 2.93 | 5.85 | 3.81 | 2.8 | 7.68 | 6.65
2 | TAGCCTAGGTCATTCAGGGGCTAGTATAGAAAGC | 2.84 | 4.98 | 4.16 | 1.94 | 2.89 | 3.74 | 0.0111 | 2.8 | 0.805
3 | TCGAGTAGGTTACTGGGGCATTCAGGGATGAAGA | 0.974 | 0.621 | 0.564 | 0.0231 | 0.761 | 1.83 | -0.116 | 0.313 | -0.285
4 | TATACTGGGTCAAAGGCCAGAGTACGAATGTCGA | 2.9 | 3.96 | 3.88 | 0.958 | 3.99 | 2.24 | 0.212 | 2.38 | 1.37
5 | ATATGTAGATTAGGGTCATTCAGAAAGTAGGGAA | 3.09 | 3.47 | 2.29 | 2.09 | 4.53 | 3.9 | 2.95 | 4.06 | 3.14
6 | GCTGCTAGGTCAGGTTGGTCGGCTAACGGGTACG | 2.31 | 2.38 | 3.52 | -0.206 | 0.882 | 1.5 | 0.491 | 0.166 | 0.0919
7 | AAATGTAGGTTAAGGGTCATTCAGGTTGGTTCGC | 3.78 | 4.73 | 3.54 | 2.32 | 5.91 | 3.57 | 1.64 | 5.82 | 4.26
8 | CATACACGGTCAGCTAGGCCAGAGTAGGGACGGC | 1.5 | 1.24 | 2.04 | -0.438 | 0.355 | 0.226 | -0.129 | -0.0494 | -0.286
9 | CTATCTAGGTTAAGGGGGTCATTCAGTTTGAAAG | 3.94 | 5.18 | 4.36 | 2.55 | 5.74 | 3.91 | 2.14 | 7.51 | 7.21
10 | CCTTACGGGTCAAGGTTATCGCACGGGTGGTACG | 3.58 | 5.02 | 5.11 | 1.31 | 5.6 | 3.15 | 1.02 | 3.69 | 1.69
11 | CAAACTAGGTCACGAAAGGTCAACGTCGAATGAC | 6.16 | 8.06 | 8.96 | 2.47 | 8.35 | 5.36 | 2.98 | 6.9 | 3.47
12 | TCGAGTAGGTTACGGGGACATTCAGGGATGAAGA | 1.42 | 1.26 | 1.01 | 0.561 | 1.09 | 2.77 | 1.57 | 1.27 | 1.1
13 | ATATGTAGGTTACATCCGGGTCTTTCAGGCTATG | 1.01 | 1.09 | 1.02 | 0.936 | 0.924 | 1.62 | 0.947 | 1.06 | 0.214
14 | CGTCAAAGCTCAACTAAGGTAACGTAAAGCACGC | 0.161 | 0.118 | 0.236 | 0.155 | -0.0326 | 3.64 | 1.57 | 0.0405 | -0.205
15 | TATACAGGGTCTAAGGCCAGAGTACGAATGTCGA | 0.78 | 0.921 | 1.04 | 0.336 | 0.544 | 1.05 | 0.535 | 0.486 | 1.12
16 | CAAACTAGGTCACGAAAGGTCAAATTCGAATGAC | 5.85 | 7.7 | 8.41 | 2.5 | 8.21 | 5.14 | 2.56 | 6.93 | 3.46
17 | CAAACTAGGTCAAAGGTCAGAGTCGAGCCAACCA | 5.01 | 8.13 | 6.87 | 2.57 | 9.54 | 4.59 | 1.56 | 5.78 | 2.39
18 | CGTCAAAGTTCAACTAAGGTAACTTAAAGCACGC | 4.27 | 5.75 | 6.52 | 4.71 | 4.83 | 5.38 | 1.52 | 4.76 | 4.08
19 | CGTCCAAGGTCAGCAGGTCAGAGAAAGCGACGTG | 4.32 | 6.59 | 6.67 | 2.55 | 5.72 | 3.92 | 2.42 | 3.98 | 1.83
20 | CGAACTAGGTCACCAGGTCAGTGAAGAGGTTGGA | 4.64 | 5.69 | 6.17 | 1.7 | 4.83 | 3.89 | 2.72 | 3.92 | 1.52
21 | AGAATGAGGTTACACGTAGATCAGGGAAGAAAGT | 1.16 | 2.34 | 1.89 | 1.23 | 2.3 | 2.75 | 1.12 | 1.67 | 0.772
22 | CCTGCTAGGACAATGGTCAGCTAAAGCAGCTCGC | -0.0607 | -0.421 | -0.262 | 0.179 | -0.865 | 0.0505 | -0.399 | -0.832 | -0.794
23 | TAGCCTAGGTCAGATCGGGCGAGTATACGCTATA | 2.27 | 2.7 | 3.68 | -0.51 | 1.44 | 3.15 | -0.0987 | 0.506 | -0.405
24 | CAGAGTAGGTTACGAGGGGGCATTCAGTGCGAAT | 2.26 | 3.13 | 2.84 | 1.78 | 2.2 | 3.68 | 1.15 | 5.33 | 4.2
25 | AGTCAAAGTTCATCTGGGTAACGTAAGATATGCT | 4.07 | 5.32 | 5.48 | 4.78 | 4.42 | 2.82 | 0.135 | 4.96 | 4.81
26 | CCTACTGGGCCAAAGGTCCTTGATTCCAATGCTC | 0.379 | 0.102 | -0.124 | -0.459 | 0.121 | -0.00931 | -0.139 | -0.303 | -0.217

Row | Sequence | PBM binding z-score [1] | PBM binding z-score [2] | PBM binding z-score [3] | PBM binding z-score [4] | PBM binding z-score [5] | PBM binding z-score [6] | PBM binding z-score [7] | PBM binding z-score [8] | PBM binding z-score [9]
27 | CGAACTAGGTCAAAGGACAGTTAAAGGCGACGTA | 3.01 | 4.13 | 4.51 | 1.67 | 3.1 | 2.49 | 0.41 | 1.52 | 0.768
28 | ATAGGTAGGTTAGGGTCATTCAGAAAGTAGGGAA | 3.99 | 4.32 | 4.06 | 2.36 | 5.28 | 4.76 | 3.77 | 5.05 | 4.51
29 | ATATGTAGCTTAGGGTCATTCAGAAAGTAGGGAA | 2.97 | 3.71 | 2.73 | 2.16 | 4.87 | 4.07 | 3.15 | 4.27 | 3.71
30 | CAGACTAGGTCAAAGGTCAAAGTCGAGCCAACCA | 5.25 | 8.9 | 7.48 | 3.08 | 10.3 | 4.68 | 1.38 | 6.58 | 3.17
31 | ACTCGGGGGACAAAGGTCAGAGCTACGCCAGTGA | 4.56 | 7.2 | 6.12 | 2.06 | 6.34 | 3.82 | 1.07 | 4.66 | 1.81
32 | AATACAGGGTCACTAGGTCAGAGTAGGTACGAAT | 4.58 | 6.39 | 6.22 | 2.99 | 6.66 | 3.92 | 2.23 | 5.25 | 3.55
33 | CGAACTAGGTCAGAGCAGGACAGTGAAGGATGAT | 1.84 | 2.48 | 3.25 | 0.613 | 1.11 | 4.2 | 0.0649 | 0.711 | -0.21
34 | TCTTGTAGATCAAAGGTTAAGACAGCCGAAGCCT | 1.45 | 1.94 | 1.05 | 0.925 | 3.08 | 1.24 | -0.0838 | 1.68 | 0.141
35 | CAATCTAGGTCAAAGGTCAAAGTCGAGCCAACCA | 5.31 | 8.93 | 7.21 | 2.92 | 10.3 | 4.99 | 2.3 | 6.74 | 2.73
36 | CGTCCAAGGTCAAAGGTCAGCGAAGAGATGACGG | 5.39 | 8.99 | 8.41 | 3.72 | 10.4 | 5.06 | 2.63 | 6.91 | 3.77
37 | CGAACTAGGTCAAACGACAGTGAAAGGCGACGTA | 2.49 | 4.21 | 4.7 | 1.76 | 3.32 | 2.29 | 0.23 | 1.43 | 0.347
38 | ATATGTAGGTTAGGGTCATTCTGAAAGTAGGGAA | 3.35 | 3.61 | 2.78 | 2.79 | 4.88 | 4.05 | 3.12 | 4.44 | 3.77
39 | CGTCAAAGTTCAAGTTAACGTAACAGAAAGCAGC | 4.24 | 5.84 | 6.77 | 4.89 | 5.38 | 2.3 | -0.142 | 4.32 | 4.05
40 | CAATGTAGGTTAAGGGGGTCATTCAGTTTGAAAG | 4.09 | 5.27 | 3.94 | 3 | 5.94 | 3.9 | 2.81 | 7.74 | 6.76
41 | CGAACTAGGTCATAGGACAGTGAAAGGCGACGTA | 2.66 | 3.62 | 3.88 | 1.21 | 3.11 | 2.64 | 0.357 | 1.47 | 0.417
42 | CCGAGTAGGTTTCGAGGGGGCATTCAGTGCGAAT | 1.58 | 1.89 | 1.17 | 1.67 | 1.19 | 2.37 | 0.874 | 3.65 | 3.52
43 | CACACTAGGTCAAGAGGTCAAAGTCCGCTTCCCG | 5.71 | 8.04 | 7.49 | 3.09 | 8.05 | 4.5 | 3.03 | 6.08 | 4.78
44 | TCGAGTATGTTACGGGGGCATTCAGGGATGAAGA | 1.62 | 2.19 | 1.29 | 2.11 | 1.67 | 3.98 | 1.12 | 3.48 | 3.01
45 | TCGAGTAGGTGACGGGGGCATTCAGGGATGAAGA | 2.01 | 2.59 | 1.91 | 1.94 | 1.86 | 3.83 | 1.64 | 3.36 | 3.28
46 | TCGAGTAGGTTACGGGAGCATTCAGGGATGAAGA | -0.0117 | 0.484 | 0.553 | -0.267 | 0.792 | 1.89 | -0.885 | 0.0873 | -0.591
47 | CCTAGCCGGCCAATCTGGGTCACTCAAGGCTTGA | 2.25 | 1.14 | 1.24 | -0.259 | 0.623 | 3.15 | 0.859 | 0.613 | 0.329
48 | GCTGCTAGGTCAGGTTGGTCAACTAACGGGTACG | 2.85 | 2.92 | 3.89 | 0.438 | 1.17 | 1.91 | 0.472 | 0.9 | 0.97
49 | GCTTACGGGTGAAAGGTTATAGCATGAATAGAAT | 1.48 | 3.01 | 1.34 | 0.431 | 4.95 | 2.2 | 0.0422 | 2.17 | -0.0188
50 | CCGAGTAGGTTAGGAGGGGGCATTCAGTGCGAAT | 2.05 | 2.89 | 2.76 | 1.76 | 1.87 | 3.46 | 1.44 | 4.91 | 4.12
51 | CCGAGTAGGTTACGAGAGGGCATTCAGTGCGAAT | 1.65 | 1.75 | 1.42 | 0.522 | 1.39 | 3.76 | -0.738 | 4.33 | 2.06
52 | CGAATTAGGTCACCAGGACAGTGAAGAGGTTGGA | 3.77 | 4.66 | 5.28 | 1.56 | 3.42 | 3.98 | 2.96 | 2.06 | 0.575

Source: the supplement of paper PMC6555819
